Assay outcomes as filed in PubChem BioAssay.
In the library only some 2.5% were active in any assay of this set; here they are far more common.
Cruzain Triton: cruzain (T. cruzi) inhibition with detergent; Potency, µM, usual class: inhibitors; 0.43% of 200,000 active; purified cruzain, Z-FR-AMC fluorescence, 0.01% Triton; P25779; further: nearly all actives have a fitted effect of over 40% in size
Target sequence (P25779 123-467 limits assumed): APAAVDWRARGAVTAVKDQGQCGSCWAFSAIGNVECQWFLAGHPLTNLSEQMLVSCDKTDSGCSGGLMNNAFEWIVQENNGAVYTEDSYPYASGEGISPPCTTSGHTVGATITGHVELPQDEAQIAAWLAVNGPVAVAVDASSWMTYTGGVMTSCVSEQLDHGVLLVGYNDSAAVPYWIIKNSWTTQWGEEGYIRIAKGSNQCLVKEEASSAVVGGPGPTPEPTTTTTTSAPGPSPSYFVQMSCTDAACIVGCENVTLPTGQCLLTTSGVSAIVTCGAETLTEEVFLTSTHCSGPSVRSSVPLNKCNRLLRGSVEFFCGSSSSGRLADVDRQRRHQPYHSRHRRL
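Enzyme 1.5 nM, Z-FR-AMC 2 uM, NaOAc 100 mM pH 5.5, DTT 5 mM, Triton X-100 0.01%; 15 min RT compound preincubation; kinetic ex360/em450, 60 s delta.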
Cruzain noTriton: cruzain (T. cruzi) inhibition without detergent; P25779; purified cruzain, Z-FR-AMC fluorescence, no detergent; Potency, µM, usual class: inhibitors; 2.3% of 200,000 active; AID 1476; further: nearly all actives have a fitted effect of over 40% in size
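Purified cruzain at 1.5 nM, pre-incubated 15 min with compound at room temperature in 100 mM sodium acetate pH 5.5, 5 mM DTT, 0.00005% Triton X-100. Reaction started with 2 uM Z-FR-AMC; AMC fluorescence increase over 60 s gives rate.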
Large screens that a line does not name were inactive. The call rests on the fitted dose curve; in most records, active means well fitted curve in the direction sought with a large enough effect; inconclusive means small, poorly fitted or top-dose-only effect, or another doubt; inactive means no such curve, though single readings can be large; an effect the other way counts as inactive or inconclusive.

COc1cccc(NS(=O)(=O)c2ccc3[nH]cc(C(=O)NC4CC4)c(=O)c3c2)c1	none
NC(=O)Cn1c(=O)n(Cc2ccco2)c(=O)c2c3c(sc21)CCCCC3	none
COc1ccc(CNC(=O)/C(C#N)=C2\N=C(NC(=O)c3cccs3)c3ccccc32)cc1	Cruzain noTriton 25µM
O=[N+]([O-])c1ccccc1-c1ccc(/C=N/n2cnnc2)o1	none
CCOc1ccc(C(=O)Nc2ccc(N3CCCC3)cc2)cc1	Cruzain noTriton 7.9µM
COc1ccc2c(c1)c(=O)c(S(=O)(=O)c1ccccc1)cn2CC(=O)Nc1ccc(C)c(Cl)c1	Cruzain noTriton 20µM
O=C(Nc1nc2c(s1)CCCC2)c1cc(-c2ccncc2)nc2ccccc12	Cruzain noTriton inconclusive
CCc1cccc(NC(=O)Cn2c(C(=O)OC)cc3occc32)c1	Cruzain noTriton inconclusive
O=C(O)C1(C(=O)O)CCN(S(=O)(=O)c2ccccc2)CC1	none
COc1ccccc1-n1cc(-c2ccc(C)cc2)nc1S(=O)(=O)CC(=O)Nc1ccccc1C(F)(F)F	none
COc1cc(Cl)c(C)cc1NC(=O)c1cnn(-c2ccc(C)cc2)c1-n1cccc1	none
COc1ccc(-n2nc3c(N4CCCC(C(=O)NCc5cccc(F)c5)C4)nnc(C)c3c2C)cc1 (stereo unspecified)	none
COc1ccc(N2CCN(C(=O)c3cn(C4CCCCC4)c(=O)c4c3c3ccccc3n4C)CC2)cc1	none
c1ccc2[nH]c(CSc3nc4ccccc4s3)nc2c1	Cruzain Triton inconclusive, Cruzain noTriton 15.8µM
O=c1cc(CN2CCN(c3ccccc3)CC2)c2c(ccc3ccccc32)o1	Cruzain noTriton inconclusive
CCOc1ccc(CCNC(=O)C2CCN(c3nnc(-n4cccc4)s3)CC2)cc1OCC	none
Cc1ccc(C)c(N2CCN(C3(c4ccccc4)C(=O)c4ccccc4C3=O)CC2)c1	Cruzain noTriton inconclusive
O=[N+]([O-])c1cccc(/C([O-])=C(/C(=S)Nc2ccccc2)[n+]2ccccc2)c1	Cruzain noTriton 25µM
CCOC(=O)c1c(NC(C)=O)c2c3c(sc2n1Cc1cc(C)ccc1C)CCCC3	none
CC(=O)NCC(=O)OCC(=O)c1ccc(C)c(C)c1	none
O=C(N/N=C/c1cccc(Oc2ccc([N+](=O)[O-])cc2[N+](=O)[O-])c1)c1cncc(Br)c1	Cruzain noTriton 25µM
Cc1ccc(-c2csc(NC(=O)CSc3nnc4c(n3)[nH]c3ccccc34)n2)cc1	Cruzain noTriton 16µM
CC(=O)c1cccc(NC(=O)CCCN2C(=O)COc3ccc(C)cc32)c1	Cruzain Triton 17.8µM, Cruzain noTriton inconclusive
CN(C)c1ccc(NC(=O)c2cn(-c3ccccc3)nc2-c2cccs2)cc1	Cruzain noTriton inconclusive
O=C(CNc1cccc2ccccc12)N/N=C/c1ccc([N+](=O)[O-])cc1	none
O=S(=O)(Nc1ccc(N2CCOCC2)cc1)c1ccc2ccccc2c1	none
CSc1ccc(CCNC(=O)c2ccc(CS(=O)(=O)c3ccc(Br)cc3)o2)cc1	none
c1ccc2[nH]c(CSc3nnc(-c4ccncc4)o3)nc2c1	Cruzain noTriton 12.6µM
Cc1cc(C)cc(C(=O)N2CC(=O)Nc3ccc(Br)cc3C2c2ccccc2)c1 (stereo unspecified)	none
COc1cccc(-n2nnnc2SCC(=O)Nc2nc3c(s2)CCCC3)c1	Cruzain noTriton 25.1µM
Cc1oc2c(cc(NS(=O)(=O)c3ccc(F)cc3)c3ccccc32)c1C(=O)OCc1ccccc1	Cruzain noTriton inconclusive
CCCn1c(C)nc2c(N3CCOCC3)nc(C)nc21	none
O=C1/C(=C\c2ccco2)SC(=S)N1Cc1ccccc1	none
Cc1ccc2nc(SCC(=O)c3ccc4c(c3)OCO4)[nH]c2c1	Cruzain noTriton inconclusive
Cc1cccc(N=C2NC(=O)/C(=C/c3cccs3)S2)c1	Cruzain noTriton inconclusive
Cc1ccc(Cl)cc1-n1c(=O)cc(N2CCN(c3ccccc3)CC2)[nH]c1=O	none
Cc1cc2c(cc1S(=O)(=O)NCc1ccc(F)cc1)OCCN2C	none
Cc1ccccc1-c1nc(-c2ccc(NC(=O)c3ccc4c(c3)OCO4)cc2)no1	Cruzain noTriton 7.9µM
Cc1ccc(-c2cc3nc(-c4ccc(Br)cc4)cc(N)n3n2)cc1	Cruzain noTriton 32µM
Cn1c(=O)c2c(nc(CN3CCN(c4ccccc4F)CC3)n2Cc2ccc(F)cc2)n(C)c1=O	Cruzain noTriton inconclusive
CCc1nn2c(=O)cc(COC(=O)c3cccc(NC(=O)COc4ccccc4F)c3)nc2s1	none
COc1ccc(OC)c(S(=O)(=O)NCCc2sc(C)nc2C)c1	none
CC1=C(C(=O)Nc2ccccc2C)C(c2ccncc2)n2nc(SCc3ccccc3)nc2N1 (stereo unspecified)	none
Cc1ccc(-c2cc3nc(-c4ccccc4)cc(N)n3n2)cc1	Cruzain noTriton 25µM
CCCCCC(=O)Nc1nc(C)c(-c2csc(Nc3cc(Cl)ccc3C)n2)s1	Cruzain noTriton 10µM
COc1cc(OC)c(NC(=O)C2=C(C)C(=O)OC23CCCCC3)cc1Cl	none
Cc1cc(C(=O)CSc2nnc(-c3ccco3)o2)c(C)n1-c1ccc2c(c1)OCCO2	Cruzain noTriton 10µM
Cc1ccccc1CCNC(=O)c1ccc2c(c1)nc1n2CCC(C)C1 (stereo unspecified)	none
COc1cc(/C=N/NC(=O)c2cc(-c3cccn3C)n[nH]2)cc(OC)c1OC	none
CC12C=C(/C=C/c3ccc(Br)cc3)C(C)(C1)[C@H](c1ccc(Br)cc1)CC2=O (stereo partly specified)	Cruzain noTriton inconclusive
CCCCC(=O)Nc1ccc(NC(=O)c2ccc([N+](=O)[O-])cc2)cc1OC	none
O=C(O)CSc1nc2ccc(NC(=O)COc3ccc(Cl)cc3)cc2s1	none
O=C(Nc1ccc(-c2cc(C(F)(F)F)nn2-c2ccccc2)cc1)c1cccc(F)c1	Cruzain noTriton 20µM
Cc1nn(C(=O)c2ccco2)c(C)c1CN1C(=O)c2ccccc2C1=O	none
CCOCCCn1c(=N)c(C(=O)NCc2cccnc2)cc2c(=O)n3cc(C)ccc3nc21	none
Cc1ccc(Cn2c(=O)n(CCc3ccccc3)c(=O)c3sc4ccccc4c32)cc1	none
CCn1ccc2cc(S(=O)(=O)N3CCC(C(=O)NCc4cccc(C)c4)CC3)ccc21	none
Cc1ccc(NC(c2nnc(-c3ccccc3)o2)c2ccccc2F)c(Cl)c1 (stereo unspecified)	none
CC(/C=C/c1ccc(N(C)C)cc1)=N/N=C1/NC(=O)CC(C(=O)Nc2ccc(Cl)cc2)S1 (stereo unspecified)	Cruzain noTriton inconclusive
COc1ccc(-c2oc3ncn4nc(COc5ccccc5)nc4c3c2-c2ccc(OC)cc2)cc1	Cruzain noTriton 4µM
COc1cccc(C(=O)Nc2nc3nc(C)c(Cc4ccccc4)c(=O)n3[nH]2)c1	none
CCOC(=O)c1cc(-c2ccccc2)sc1NC(=S)Nc1cc(C)ccn1	Cruzain noTriton 13µM
CCC1Oc2ccc(Cl)cc2N(CC(=O)NCCc2ccc(Cl)cc2)C1=O (stereo unspecified)	none
CC(=O)c1c(C)[nH]c(C(=O)Nc2nc(-c3ccc(Cl)cc3)cs2)c1C	none
